Several values for one entry are separate records, joined by “and”; a condition that tells them apart may be missing. Equal values may be shown once. Inconclusive results are not listed. Activity calls are given as the source filed them. How the source made its calls, unless noted: active means hit-call score of the fitted dose curve at least 0.9, where 1 is the maximum; inconclusive means response in the unintended direction; inactive means score below 0.9.

Chain of rat CYP2A1, Cyp2a1 (gene 24894) (P11711 whole entry, looked up): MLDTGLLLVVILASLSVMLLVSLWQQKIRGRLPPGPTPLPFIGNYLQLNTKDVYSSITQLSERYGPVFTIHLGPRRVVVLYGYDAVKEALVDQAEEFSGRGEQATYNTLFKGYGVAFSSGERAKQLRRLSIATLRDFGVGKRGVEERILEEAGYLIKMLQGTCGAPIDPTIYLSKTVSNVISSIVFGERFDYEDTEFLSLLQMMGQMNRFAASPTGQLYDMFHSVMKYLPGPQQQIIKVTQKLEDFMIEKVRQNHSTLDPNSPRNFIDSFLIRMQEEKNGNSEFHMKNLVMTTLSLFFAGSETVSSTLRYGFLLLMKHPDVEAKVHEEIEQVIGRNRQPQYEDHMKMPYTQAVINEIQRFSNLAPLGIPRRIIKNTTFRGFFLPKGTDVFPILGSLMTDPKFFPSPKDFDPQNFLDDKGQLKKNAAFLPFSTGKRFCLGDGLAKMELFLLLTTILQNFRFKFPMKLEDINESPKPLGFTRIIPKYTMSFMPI
Chain of rat CYP2A2, Cyp2a2 (gene 24895) (P15149 whole entry, looked up): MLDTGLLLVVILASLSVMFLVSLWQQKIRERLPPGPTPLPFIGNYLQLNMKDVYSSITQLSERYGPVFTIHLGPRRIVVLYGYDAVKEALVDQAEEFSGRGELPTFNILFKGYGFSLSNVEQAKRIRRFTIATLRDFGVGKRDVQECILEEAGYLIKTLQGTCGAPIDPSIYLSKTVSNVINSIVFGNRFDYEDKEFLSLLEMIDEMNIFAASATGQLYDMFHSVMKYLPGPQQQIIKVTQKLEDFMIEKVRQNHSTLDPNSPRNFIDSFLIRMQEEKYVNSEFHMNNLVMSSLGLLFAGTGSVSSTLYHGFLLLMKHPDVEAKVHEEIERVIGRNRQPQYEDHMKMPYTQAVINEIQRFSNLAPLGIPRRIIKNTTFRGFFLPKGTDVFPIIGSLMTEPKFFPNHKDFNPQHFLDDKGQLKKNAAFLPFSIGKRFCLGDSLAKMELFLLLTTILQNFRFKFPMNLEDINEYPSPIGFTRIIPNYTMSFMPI

For one assay, the target named is rat CYP2A1, Cyp2a1 (gene 24894) (UniProt P11711). Description: NVS_ADME_rCYP2A1: NovaScreen (NVS) CYP450-related Enzyme Activity (ADME) Assay for rat CYP2A1 (AID 2283114; active means hit-call score of the fitted dose curve at least 0.9, where 1 is the maximum; inactive means score below 0.9). In a few lines:
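Recombinant rat CYP2A1, cell-free, fluorogenic substrate turnover read by fluorescence intensity 0.75 h after dosing. Primary screen at 10 uM in duplicate; actives rerun as concentration-response up to 20 uM; loss of signal versus acetonitrile control.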
Usually AC50 stands for the concentration giving half of the maximal activity seen. `CN(C)C(=O)Nc1cccc(C(F)(F)F)c1`: the AC50 was 4.33 µM (active).
On the same count and under the same terms, then `C#CC(C)(C)NC(=O)c1cc(Cl)cc(Cl)c1`, with 1.43 µM (active).
Consider `C=C(C)[C@H]1Cc2c(ccc3c2O[C@@H]2COc4cc(OC)c(OC)cc4[C@@H]2C3=O)O1`, for which the outcome was inactive.
On to `CCCOCC(=Nc1ccc(Cl)cc1C(F)(F)F)n1ccnc1`, for which the AC50 was 0.955 µM (active).
Still for that read-out and setting: to `CC1(C(=O)Nc2ccc(O)c(Cl)c2Cl)CCCCC1` belongs 1.8 µM (active).
Take `CCOP(=S)(OCC)Oc1ccc2c(C)c(Cl)c(=O)oc2c1`: the outcome was inactive.
Turning to `CC(C1CC1)C(O)(Cn1cncn1)c1ccc(Cl)cc1` (stereo not drawn), the AC50 was 4.58 µM (active).
`C[Si](Cn1cncn1)(c1ccc(F)cc1)c1ccc(F)cc1`: the AC50 is 1.39 µM (active).
Still for that read-out and setting: to `CSC1=N[C@@](C)(c2ccccc2)C(=O)N1Nc1ccccc1` belongs 7.68 µM (active); to `CCC(=O)Nc1ccc(Cl)c(Cl)c1`, 2.2 µM (active); to `CCOP(=S)(OCC)Oc1ccc([N+](=O)[O-])cc1`, 5.89 µM (active).
`CCOC(=O)CC(SP(=O)(OC)OC)C(=O)OCC` (stereo not drawn): the compound was classed as inactive.
With `FC(F)C(F)(F)OCC(Cn1cncn1)c1ccc(Cl)cc1Cl` (stereo not drawn), the AC50 is 1.85 µM (active).

The target in another assay is rat CYP1A2, Cyp1a2 (gene 24297) (UniProt P04799). Description: NVS_ADME_rCYP1A2: NovaScreen (NVS) CYP450-related Enzyme Activity (ADME) Assay for rat CYP1A2 (AID 2283115). On the procedure: NVS_ADME_rCYP1A2 is a biochemical, single-readout assay that uses extracted gene-proteins in a cell-free assay. Measurements were taken 1 hour after chemical dosing in a 96-well plate.NVS_ADME_rCYP1A2 is one of one assay component(s) measured or calculated from the NVS_ADME_rCYP1A2 assay. It is designed to make measurements of enzyme activity, a form of enzyme reporter, as detected with fluorescence intensity signals by Fluorescence technology.Data from the assay component NVS_ADME_rCYP1A2 was analyzed into 1 assay endpoint. This assay endpoint, NVS_ADME_rCYP1A2, was analyzed in the positive analysis fitting direction relative to Acetonitrile as the negative control and baseline of activity. Using a type of enzyme reporter, loss-of-signal activity can be used to understand changes in the enzymatic activity as they relate to the gene Cyp1a2. Furthermore, this assay endpoint can be referred to as a primary readout, because this assay has produced multiple assay endpoints where this one serves a enzymatic activity function. To generalize the intended target to other relatable targets, this assay endpoint is annotated to the cyp intended target family, where the subfamily is xenobiotic metabolism.
Chain of rat CYP1A2, Cyp1a2 (gene 24297) (P04799 whole entry, looked up): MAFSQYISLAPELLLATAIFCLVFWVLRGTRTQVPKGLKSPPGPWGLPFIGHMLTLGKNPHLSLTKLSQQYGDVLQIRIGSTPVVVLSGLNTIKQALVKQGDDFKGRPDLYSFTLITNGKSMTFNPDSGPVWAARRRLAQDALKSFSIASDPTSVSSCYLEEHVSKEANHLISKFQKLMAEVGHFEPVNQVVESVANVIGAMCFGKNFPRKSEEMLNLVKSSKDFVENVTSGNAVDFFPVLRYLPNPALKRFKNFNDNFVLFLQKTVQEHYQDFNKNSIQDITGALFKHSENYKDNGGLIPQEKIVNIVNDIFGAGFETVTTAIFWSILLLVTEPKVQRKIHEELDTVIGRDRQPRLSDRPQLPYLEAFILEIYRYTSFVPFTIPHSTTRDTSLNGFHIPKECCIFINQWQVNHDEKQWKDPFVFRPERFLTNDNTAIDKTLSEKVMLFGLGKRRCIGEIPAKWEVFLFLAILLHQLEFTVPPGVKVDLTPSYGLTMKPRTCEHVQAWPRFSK
Binding assays used specific radioligands (tritiated, iodinated) with non-radioactive competitive displacement ligands in agonist or antagonist protocols (as indicated) and various reference compounds and inhibitors to titrate specific binding to receptors and transporters. Most enzyme assays (CYPs, kinases, phosphatases, proteases, HDACs) used recombinant protein and specific substrates (fluorescence mostly, some colorimetric and radioactive) and inhibitors, followed by a biochemical separation of substrate and product. All assays for the biochemical HTS were initially run in duplicate at a single concentration (10 uM for CYP450 assays and 25 uM for all others). […] Each assay was run with positive and negative controls, and concurrent controls on every plate. The follow-up (secondary) screen tested active chemical-pairs in concentration series, as well as a few additional assays not tested in the primary screen, some selected negative inactives, and several cases re-run in the concentration series for confirmatory purposes.
As to `CCCSP(=O)(OCC)Oc1ccc(Br)cc1Cl` (stereo not drawn), the compound was classed as inactive.
The same measure, in the same setting: then `CCCOCC(=Nc1ccc(Cl)cc1C(F)(F)F)n1ccnc1`, with “inactive”; and `Cc1cc(C2CC2)nc(Nc2ccccc2)n1`, with “inactive”; and `CNc1cnn(-c2cccc(C(F)(F)F)c2)c(=O)c1Cl`, with “inactive”.
On the same count and under the same terms, then `CCC(=O)Nc1ccc(Cl)c(Cl)c1`, with “inactive”.
Same read-out and setting: to `CCOP(=O)(NC(C)C)Oc1ccc(SC)c(C)c1` (stereo not drawn) belongs “inactive”.

The next assay concerns the target rat CYP2A2, Cyp2a2 (gene 24895) (UniProt P15149). Description: NVS_ADME_rCYP2A2: NovaScreen (NVS) CYP450-related Enzyme Activity (ADME) Assay for rat CYP2A2 (AID 2283116). A digest of the protocol: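 Cell-free recombinant rat CYP2A2 activity with fluorogenic substrate, fluorescence read 0.2 h after dosing. Chemicals screened at 10 uM in duplicate, hits then run in concentration-response up to 20 uM; signal loss versus acetonitrile baseline.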
For `C=C(C)[C@H]1Cc2c(ccc3c2O[C@@H]2COc4cc(OC)c(OC)cc4[C@@H]2C3=O)O1`, the result was inactive.
In the case of `CCCOCC(=Nc1ccc(Cl)cc1C(F)(F)F)n1ccnc1`, the AC50 is 29.4 nM (active).
For `CC(C)N(C(=O)SCC(Cl)=C(Cl)Cl)C(C)C`, the result was inactive.
Turning to `CCOP(=S)(OCC)Oc1ccc2c(C)c(Cl)c(=O)oc2c1`, the result was inactive.
Take `CC(C1CC1)C(O)(Cn1cncn1)c1ccc(Cl)cc1` (stereo not drawn): the AC50 was 56.8 nM (active) and 76.2 nM (active).
Same read-out and setting: to `C#CCC1=C(C)C(OC(=O)C2C(C=C(C)C)C2(C)C)CC1=O` (stereo not drawn) belongs 3460 nM (active); to `C[Si](Cn1cncn1)(c1ccc(F)cc1)c1ccc(F)cc1`, 59.5 nM (active).
Still for that read-out and setting: then `CCc1cccc(C)c1N(C(=O)CCl)C(C)COC` (stereo not drawn), with 5570 nM (active); and `CC[C@H](C)[C@H]1O[C@]2(C=C[C@@H]1C)C[C@@H]1C[C@@H](C/C=C(\C)[C@@H](O[C@H]3C[C@H](OC)[C@@H](O[C@H]4C[C@H](OC)[C@@H](NC)[C@H](C)O4)[C@H](C)O3)[C@@H](C)/C=C/C=C3\CO[C@@H]4[C@H](O)C(C)=C[C@@H](C(=O)O1)[C@]34O)O2`, with 1650 nM (active).
In the case of `CCOC(=O)CC(SP(=O)(OC)OC)C(=O)OCC` (stereo not drawn), the result was inactive.
With `CCCCOC(=O)c1ccccc1C(=O)O`, the AC50 is 2600 nM (active).
As for `CCC(=NOC/C=C/Cl)C1=C(O)CC(C2CCOCC2)CC1=O` (stereo not drawn), the result was inactive.
As to `Nc1c(Cl)cc([N+](=O)[O-])cc1Cl`, the AC50 is 113 nM (active).
Same read-out and setting: to `FC(F)C(F)(F)OCC(Cn1cncn1)c1ccc(Cl)cc1Cl` (stereo not drawn) belongs 74 nM (active).

(Values after PubChem BioAssay (EPA / NIEHS).)
